Assay results from PubChem BioAssay (EPA / NIEHS).
Results filed as inconclusive are left out. The source made the active and inactive calls. How the source made its calls: active means hit-call score of the fitted dose curve at least 0.9, where 1 is the maximum; inconclusive means response in the unintended direction; inactive means score below 0.9.

What was measured:
[1] = biological target: AR (gene 367) (UniProt P10275); experiment: ACEA_AR_antagonist_80hr: ACEA Biosciences xCELLigence Real-Time Cell Analysis on Androgen Receptor Antagonism for Proliferation (AID 2283787);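 further: 22Rv1 human prostate cancer cells with growth followed by electrical impedance; hits lower the impedance growth signal relative to DMSO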
Sequence of AR (gene 367) (P10275 whole entry, looked up): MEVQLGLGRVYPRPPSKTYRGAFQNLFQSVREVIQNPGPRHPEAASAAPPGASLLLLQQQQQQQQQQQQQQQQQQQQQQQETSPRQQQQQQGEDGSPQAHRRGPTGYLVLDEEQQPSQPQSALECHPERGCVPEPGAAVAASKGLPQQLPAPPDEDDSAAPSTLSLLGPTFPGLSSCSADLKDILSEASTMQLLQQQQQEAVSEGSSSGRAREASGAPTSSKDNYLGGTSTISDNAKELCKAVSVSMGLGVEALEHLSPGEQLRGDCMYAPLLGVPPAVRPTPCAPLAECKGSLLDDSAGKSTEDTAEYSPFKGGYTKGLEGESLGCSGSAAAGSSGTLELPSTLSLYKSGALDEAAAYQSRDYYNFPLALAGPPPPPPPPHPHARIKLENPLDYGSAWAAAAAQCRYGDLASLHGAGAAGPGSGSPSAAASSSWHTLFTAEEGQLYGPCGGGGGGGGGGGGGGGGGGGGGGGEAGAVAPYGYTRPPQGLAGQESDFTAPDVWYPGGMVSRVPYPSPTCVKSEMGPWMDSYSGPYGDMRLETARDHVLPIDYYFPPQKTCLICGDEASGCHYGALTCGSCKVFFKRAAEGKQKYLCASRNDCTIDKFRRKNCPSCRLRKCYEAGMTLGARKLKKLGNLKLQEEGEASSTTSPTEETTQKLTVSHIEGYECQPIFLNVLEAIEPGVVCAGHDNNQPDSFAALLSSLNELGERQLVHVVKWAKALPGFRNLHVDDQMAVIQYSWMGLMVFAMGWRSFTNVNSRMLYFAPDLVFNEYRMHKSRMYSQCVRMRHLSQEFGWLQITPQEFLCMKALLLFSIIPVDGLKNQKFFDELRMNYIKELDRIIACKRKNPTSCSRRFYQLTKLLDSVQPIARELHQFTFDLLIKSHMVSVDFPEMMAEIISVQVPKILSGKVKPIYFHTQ
Procedure, shortened: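 Impedance readout (RT-CES), 80 h post-dose; loss-of-signal vs DMSO baseline. 22Rv1 cells in assay medium. Compounds: 8-pt 1:4 series, max 100 uM final, up to 0.5% DMSO; n = 2.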

[2] = ATG_M_06_XSP1: Attagene TRANS-FACTORIAL Multi-Species (XSP1) HepG2 Assay for M06 Transcription Factor (Internal Marker) (AID 2283790)
Procedure, shortened: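 Transfected HepG2 multi-reporter system treated 24 h in the presence of 3 nM 6-alpha-fluorotestosterone. The M06 internal marker transcript was quantified by RT-PCR with capillary electrophoresis as a background control, and gain of signal was scored versus DMSO.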

[3] = ATG_M_61_XSP1: Attagene TRANS-FACTORIAL Multi-Species (XSP1) HepG2 Assay for M61 Transcription Factor (Internal Marker) (AID 2283797)
Procedure, shortened: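 HepG2 cells transiently transfected with multiplexed GAL4-driven reporter units, dosed 24 h with 3 nM 6-alpha-fluorotestosterone present. Reporter mRNA quantified by RT-PCR, 6-FAM labelling, HpaI digestion and capillary electrophoresis; internal-marker background control, gain of signal versus DMSO.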

[4] = biological target: Peroxisome proliferator-activated receptor gamma (Homo sapiens) (UniProt P37231); experiment: ATG_hPPARg_XSP1: Attagene TRANS-FACTORIAL Multi-Species (XSP1) HepG2 Assay for human Peroxisome Proliferator-activated Receptor gamma (PPARg) (AID 2283800)
Sequence of Peroxisome proliferator-activated receptor gamma (Homo sapiens) (P37231 whole entry, looked up): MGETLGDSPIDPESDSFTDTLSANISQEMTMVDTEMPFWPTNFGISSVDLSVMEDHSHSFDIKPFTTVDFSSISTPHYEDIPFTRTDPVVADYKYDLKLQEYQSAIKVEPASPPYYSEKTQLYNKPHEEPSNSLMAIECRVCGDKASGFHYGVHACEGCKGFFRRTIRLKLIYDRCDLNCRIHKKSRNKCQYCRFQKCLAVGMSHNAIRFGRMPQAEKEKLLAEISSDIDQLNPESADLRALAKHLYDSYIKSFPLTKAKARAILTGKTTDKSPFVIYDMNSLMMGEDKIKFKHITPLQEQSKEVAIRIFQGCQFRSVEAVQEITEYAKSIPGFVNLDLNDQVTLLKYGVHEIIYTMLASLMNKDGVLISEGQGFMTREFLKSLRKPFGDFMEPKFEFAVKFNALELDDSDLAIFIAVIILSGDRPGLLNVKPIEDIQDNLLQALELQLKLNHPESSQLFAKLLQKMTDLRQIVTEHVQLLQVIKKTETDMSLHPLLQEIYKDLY
Method: (§1) ATG_XSP1_multi-species_TRANS is a cell-based, multiplexed assay created by modifying the existing Attagene TRANS-FACTORIAL system to include a panel of nuclear receptors from some or all the following species: human (Homo sapiens), mouse (Mus musculus), frog (Xenopus laevis), zebrafish (Danio rerio), chicken (Gallus gallus), and turtle (Chrysemys picta). The ECOTOX-FACTORIAL format uses HepG2, a human liver cell line, with measurements taken at 24 hours after chemical dosing in a 24-well plate. Xsp1 included 3 nM 6-alpha-fluorotestosterone to partially stimulate the androgen receptor.ATG_hPPARg_XSP1 is one of 29 assay components measured or calculated from the ATG_XSP1_multi-species_TRANS assay. It is designed to make measurements of mRNA induction, a form of inducible reporter, as detected with fluorescence intensity signals by Reverse transcription polymerase chain reaction (RT-PCR) and Capillary electrophoresis technology.The assay endpoint ATG_hPPARg_XSP1 was analyzed in the positive analysis fitting direction relative to DMSO as the negative control and baseline of activity. […] Furthermore, this assay endpoint can be referred to as a primary readout, because this assay has produced multiple assay endpoints where this one serves a reporter gene function. […]

[5] = biological target: human Thyroid hormone Receptor alpha (TRa), THRA (gene 7067) (UniProt P10827); experiment: ATG_hTRa_XSP1: Attagene TRANS-FACTORIAL Multi-Species (XSP1) HepG2 Assay for human Thyroid hormone Receptor alpha (TRa) (AID 2283805)
Sequence of human Thyroid hormone Receptor alpha (TRa), THRA (gene 7067) (P10827 whole entry, looked up, the tested form may be a part): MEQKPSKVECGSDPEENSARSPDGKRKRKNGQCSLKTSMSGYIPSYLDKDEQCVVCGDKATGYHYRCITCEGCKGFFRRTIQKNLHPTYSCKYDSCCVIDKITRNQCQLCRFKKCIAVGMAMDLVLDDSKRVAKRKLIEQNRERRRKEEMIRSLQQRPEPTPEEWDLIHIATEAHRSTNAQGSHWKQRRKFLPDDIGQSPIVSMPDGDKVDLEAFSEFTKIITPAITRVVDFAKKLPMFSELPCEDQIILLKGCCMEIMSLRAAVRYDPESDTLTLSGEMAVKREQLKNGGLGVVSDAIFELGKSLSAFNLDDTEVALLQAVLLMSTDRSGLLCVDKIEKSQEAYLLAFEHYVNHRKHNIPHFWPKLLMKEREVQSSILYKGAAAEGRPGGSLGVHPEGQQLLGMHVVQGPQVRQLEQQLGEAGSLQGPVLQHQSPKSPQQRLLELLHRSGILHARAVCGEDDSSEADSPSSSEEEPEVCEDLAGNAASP
Procedure, shortened: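 HepG2 cells transiently transfected with GAL4-UAS reporter units expressing chimeric NR-Gal4 proteins, dosed 24 hours with 3 nM 6-alpha-fluorotestosterone present. Reporter mRNA measured by RT-PCR and capillary electrophoresis; gain of signal fitted versus DMSO.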

[6] = system: turtle Thyroid Hormone Receptor, alpha (TRa), gene 101949057; experiment: ATG_trTRa_XSP1: Attagene TRANS-FACTORIAL Multi-Species (XSP1) HepG2 Assay for turtle Thyroid Hormone Receptor, alpha (TRa) (AID 2283806)
Method: as §1, with “receptor.ATG_trTRa_XSP1” for “receptor.ATG_hPPARg_XSP1”, “ATG_trTRa_XSP1” for “ATG_hPPARg_XSP1”

[7] = biological target: zebrafish Thyroid Hormone Receptor alpha (TRa), thraa (gene 30670) (UniProt Q98867); experiment: ATG_zfTRa_XSP1: Attagene TRANS-FACTORIAL Multi-Species (XSP1) HepG2 Assay for zebrafish Thyroid Hormone Receptor alpha (TRa) (AID 2283807)
Sequence of zebrafish Thyroid Hormone Receptor alpha (TRa), thraa (gene 30670) (Q98867 whole entry, looked up, the tested form may be a part): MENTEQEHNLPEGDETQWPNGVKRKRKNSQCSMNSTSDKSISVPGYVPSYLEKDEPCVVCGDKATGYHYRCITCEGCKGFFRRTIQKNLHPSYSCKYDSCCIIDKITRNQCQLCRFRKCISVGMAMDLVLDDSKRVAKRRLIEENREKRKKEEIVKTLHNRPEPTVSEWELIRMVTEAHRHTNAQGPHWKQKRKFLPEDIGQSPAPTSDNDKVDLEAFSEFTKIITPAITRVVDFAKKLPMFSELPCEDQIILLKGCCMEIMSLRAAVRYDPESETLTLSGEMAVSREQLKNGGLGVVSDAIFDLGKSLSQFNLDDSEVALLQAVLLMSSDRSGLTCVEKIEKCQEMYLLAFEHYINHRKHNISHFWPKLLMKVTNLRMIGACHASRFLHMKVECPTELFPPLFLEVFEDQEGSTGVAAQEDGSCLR
Procedure, shortened: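 HepG2 cells transiently transfected with GAL4-UAS reporter units including a zebrafish TRa–Gal4 chimera, dosed 24 h with 3 nM 6-alpha-fluorotestosterone present. Reporter mRNA quantified by RT-PCR and capillary electrophoresis; gain versus DMSO.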

[8] = biological target: human Thyroid hormone Receptor beta (TRb), THRB (gene 7068) (UniProt P10828); experiment: ATG_hTRb_XSP1: Attagene TRANS-FACTORIAL Multi-Species (XSP1) HepG2 Assay for human Thyroid hormone Receptor beta (TRb) (AID 2283808)
Sequence of human Thyroid hormone Receptor beta (TRb), THRB (gene 7068) (P10828 whole entry, looked up, the tested form may be a part): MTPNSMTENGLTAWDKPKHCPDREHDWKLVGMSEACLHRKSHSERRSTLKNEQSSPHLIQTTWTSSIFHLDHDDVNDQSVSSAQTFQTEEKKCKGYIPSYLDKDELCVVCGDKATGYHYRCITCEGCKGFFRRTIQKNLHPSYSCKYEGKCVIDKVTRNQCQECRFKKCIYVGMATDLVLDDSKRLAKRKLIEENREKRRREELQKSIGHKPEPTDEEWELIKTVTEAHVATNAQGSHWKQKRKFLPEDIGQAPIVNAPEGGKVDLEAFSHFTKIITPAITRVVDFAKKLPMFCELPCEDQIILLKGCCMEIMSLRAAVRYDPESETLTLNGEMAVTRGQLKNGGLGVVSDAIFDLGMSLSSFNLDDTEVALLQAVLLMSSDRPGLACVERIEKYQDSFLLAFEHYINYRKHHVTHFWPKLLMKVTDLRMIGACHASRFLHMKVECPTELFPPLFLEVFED
Procedure, shortened: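 HepG2 cells transiently transfected with reporter units driving GAL4-UAS reporters for chimeric NR-Gal4 proteins; 24 h chemical exposure with 3 nM 6-alpha-fluorotestosterone present. Reporter mRNA quantified by RT-PCR and capillary electrophoresis, gain of signal versus DMSO.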

[9] = system: zebrafish Peroxisome Proliferator-activated Receptor gamma (PPARg), gene 557037; experiment: ATG_zfPPARg_XSP1: Attagene TRANS-FACTORIAL Multi-Species (XSP1) HepG2 Assay for zebrafish Peroxisome Proliferator-activated Receptor gamma (PPARg) (AID 2283801)
Procedure, shortened: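 HepG2 cells transiently transfected with GAL4-UAS reporter units including a zebrafish PPARg–GAL4 chimera, dosed 24 h with 3 nM 6-alpha-fluorotestosterone present. Reporter mRNA quantified by RT-PCR, FAM labelling, HpaI digestion and capillary electrophoresis; induction versus DMSO.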

[10] = biological target: Nuclear receptor subfamily 1 group I member 2 (Mus musculus) (UniProt O54915); experiment: ATG_mPXR_XSP1: Attagene TRANS-FACTORIAL Multi-Species (XSP1) HepG2 Assay for mouse Pregnane X Receptor (PXR) (AID 2283803)
Sequence of Nuclear receptor subfamily 1 group I member 2 (Mus musculus) (O54915 whole entry, looked up, the tested form may be a part): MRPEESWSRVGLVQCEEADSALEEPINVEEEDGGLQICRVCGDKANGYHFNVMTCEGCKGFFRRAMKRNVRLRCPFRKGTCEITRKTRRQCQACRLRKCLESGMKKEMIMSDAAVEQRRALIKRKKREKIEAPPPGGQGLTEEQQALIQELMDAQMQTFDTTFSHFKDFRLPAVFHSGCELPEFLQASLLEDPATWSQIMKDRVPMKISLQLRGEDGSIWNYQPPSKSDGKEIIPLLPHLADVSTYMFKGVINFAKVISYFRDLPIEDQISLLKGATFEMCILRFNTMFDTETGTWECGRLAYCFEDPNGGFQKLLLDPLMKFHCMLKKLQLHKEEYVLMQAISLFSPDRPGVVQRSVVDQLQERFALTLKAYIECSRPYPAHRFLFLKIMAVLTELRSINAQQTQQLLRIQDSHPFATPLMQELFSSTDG
Procedure, shortened: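 Transiently transfected HepG2 cells expressing a receptor-Gal4 chimera drive a GAL4-UAS reporter; 3 nM 6-alpha-fluorotestosterone included. Reporter mRNA read 24 h post-dose by RT-PCR and capillary electrophoresis; gain of signal relative to DMSO.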

## CC(C)(CO)CO
[1]
  outcome: inactive

## CC(C)(C)c1cccc(O)c1
[1]
  outcome: inactive

## CC1COC(=O)O1 (stereo unspecified)
[1]
  outcome: inactive

## COc1cc(OC)c2ccc(=O)oc2c1
[1]
  AC50: 3.3 µM (active)

## CCC(C)(C)C1CCC(=O)CC1
[1]
  outcome: inactive

## CC(=O)N(C)C
[1]
  outcome: inactive

## CC1=CCC(C(C)(C)O)CC1 (stereo unspecified)
[1]
  AC50: 7.98 µM (active)

## CC(CCO)CC(C)(C)C (stereo unspecified)
[1]
  outcome: inactive

## C#C[C@]1(O)CC[C@H]2[C@@H]3CCc4cc(O)ccc4[C@H]3CC[C@@]21C
[2]
  outcome: inactive
[3]
  outcome: inactive
[4]
  outcome: inactive
[5]
  outcome: inactive
[6]
  outcome: inactive
[7]
  outcome: inactive
[8]
  outcome: inactive

## CCCCCCCCCCOC(=O)c1ccccc1C(=O)OCCCCCCCC
[1]
  outcome: inactive

## CCCCCCOc1ccc(O)cc1
[1]
  AC50: 13.3 µM (active)

## CC/C(=C(\c1ccccc1)c1ccc(OCCN(C)C)cc1)c1ccccc1
[2]
  outcome: inactive
[3]
  outcome: inactive
[4]
  outcome: inactive
[9]
  outcome: inactive
[10]
  outcome: inactive
[5]
  outcome: inactive
[7]
  outcome: inactive
[8]
  outcome: inactive

## COC(=O)c1cccc(C(=O)OC)c1
[1]
  outcome: inactive
